Compounds with a hit are over-represented: about 2.6% of the library has one in this group of screens.
CF NFkB inh = inhibitors of PAF-induced NF-kB signaling, primary screen, cell-based, GFP fluorescence, uHTS; actives 0.86% (n = 360,000); KKLEB NF-kB-GFP reporter, GFP fluorescence overnight; inhibition, % at 5 µM; AID 588850, 2011;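 active means at least 50% inhibition at 5 µM, scaled per plate between neutral and stimulator controls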;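 further: PAF is a Pseudomonas aeruginosa culture filtrate used as stimulus; plate controls were PAF-stimulated DMSO wells for no effect and unstimulated DMSO wells for full effect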
KKLEB tox = cytotoxicity in KKLEB CF airway cells, primary screen, cytotoxicity control for CF NF-kB inhibitor project, cell-based, uHTS, fluorescence assay plates | KKLEB CF airway cells viability, ATPlite luminescence, overnight; active compounds read low; cells stimulated with P. aeruginosa culture filtrate | activity change (cytotoxicity), % at 5 µM | actives 0.36% (n = 360,000) | AID 602141, 2011;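 active means corrected activity change at or below -50% at 5 µM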
HIF-2a inh = HIF-2a reporter inhibitors, primary screen, luminescence, 786-0 RCC cells | 786-0 RCC cells HIF-2a reporter, luciferase luminescence, overnight | inhibition, % at 18.8 µM | actives 0.72% (n = 360,000) | AID 624352, 2012;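 active means inhibition of the luminescence signal of 40% or more relative to plate controls, in a single-dose primary screen at 18.75 µM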
Shn3 inh set2 = reduction of Shn3 3'UTR firefly luciferase signal, primary screen, Schnurri-3 inhibitor project, cell-based, Clone20 osteoblasts, set 2. Clone20 osteoblast Shn3 3'UTR firefly luciferase, 24 h. AID 588674, 2011. actives 0.52% (n = 360,000). inhibition, % at 12.5 µM;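 active means mean inhibition of at least 75% with every replicate also reaching 75%; inconclusive means mean inhibition at least 75% but some replicate below; inactive means mean inhibition below 75%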;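 further: 0% = median of neutral control wells and 100% = pilot-screen positive control compound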
Peg3 promoter = Peg3 promoter-driven luciferase inhibitors, primary screen, cell-based, HeLa, luciferase luminescence; HeLa PEG-Prom luciferase reporter, overnight; AID 588405, 2011; inhibition, % at 20 µM; actives 1.7% (n = 360,000);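 active means inhibition of at least 50% at 20 µM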
* marks the source's active call; other numbers are inactive results; u = inconclusive; x = no result shown.

SMILES | CF NFkB inh | KKLEB tox | HIF-2a inh | Shn3 inh set2 | Peg3 promoter
COc1ccc(-c2csc(NC(=O)C3CCN(c4ncnc5sc(C)c(C)c45)CC3)n2)cc1OC | 38.0 | -3.4 | -10.6 | 95.6* | 49.0
COC(=O)c1ccc(-n2c(C)cc(C(=O)CCl)c2C)cc1 | 10.5 | -36.6 | 32.7 | 33.3 | 81.5*
COc1cccc(/C=N/Nc2ncnc3c2ncn3Cc2ccccc2)c1O | 8.0 | 13.0 | -38.9 | 90.2* | 24.8
Cc1ccc(NC2=CC(=O)C(=O)c3ccccc32)cc1 | 58.8* | -29.1 | -47.1 | 4.8 | -136.7
CC12CCC(=O)C=C1C(F)CC1C2C(O)CC2(C)C1CCC2(O)C(=O)CO (stereo not drawn) | 76.3* | 33.3 | 22.4 | 7.7 | 9.6
Nc1ncnc2c1ncn2[C@@H]1O[C@H](CO)C[C@H]1O | 5.6 | -0.6 | -1.6 | -17.0 | 2.6
CC(=O)OCC(=O)[C@@]1(O)CC[C@H]2[C@@H]3CCC4=CC(=O)C=C[C@]4(C)[C@H]3[C@@H](O)C[C@@]21C | 80.3* | 1.8 | 26.8 | -4.5 | -10.2
COc1ccc(NC(=O)/C(Cl)=C(/Cl)S(=O)Cc2ccccc2)cn1 (stereo not drawn) | 88.5* | -95.4* | 93.9* | 97.3* | 104.6*
Cc1cc(C)cc(CC(=O)N2CCC2(C)C(=O)NS(=O)(=O)c2ccc(C(C)(C)C)cc2)c1 (stereo not drawn) | -6.0 | 0.0 | -7.1 | -20.5 | -1.9
O=C(CNC(=O)c1ccccc1)NCCCSc1ccccc1 | 13.0 | 0.2 | -2.0 | 7.9 | 4.4
COCCN(C(=O)CCC(=O)Nc1cc(C)on1)C(C(=O)NC1CCCC1)c1ccccc1C (stereo not drawn) | -1.7 | -1.6 | 9.2 | -1.4 | -0.6
CN1CCN(CCCNC(=O)c2ccc3c(Cl)c4c(nc3c2)CCCC4)CC1 | 0.9 | 3.2 | -20.2 | -28.7 | 87.1*
CCN(CC)CCC(=O)Nc1cccc2c1C(=O)c1ccccc1C2=O | -121.6 | -1.1 | 34.1 | -18.9 | 106.9*
Cc1ccc(C)c(NC(=O)C(Sc2ncnc3ccccc23)c2ccccc2)c1 (stereo not drawn) | 9.2 | -21.0 | 15.3 | 18.4 | 58.5*
C[C@@H]1CN([C@@H](C)CO)C(=O)c2cc(NC(=O)c3ccccc3)ccc2O[C@@H](C)CCCCO[C@@H]1CN(C)Cc1ccc(C(F)(F)F)cc1 | 6.6 | -7.6 | -26.4 | 26.1 | 33.0
Oc1ccccc1C(Nc1nccs1)c1ccc2cccnc2c1O (stereo not drawn) | -6.1 | -0.5 | 19.6 | 93.1* | 46.9
CC12CCC(=O)C=C1CCC1C2C(O)CC2(C)C(c3csc(N)n3)CCC12 (stereo not drawn) | 7.3 | -8.3 | 1.6 | 85.6* | 2.9
CC1=CC(C)(C)N(C(=O)CCl)c2cc(C)ccc21 | -12.3 | 5.8 | -1.0 | 19.2 | -5.6
COc1ccc(-c2nc3c(c(=O)[nH]c(=O)n3Cc3ccccc3)n2CCO)cc1 | 4.3 | -2.5 | 15.4 | -24.1 | 7.2
COc1cc(C)nc(NCc2ccccc2)n1 | -8.1 | -10.4 | 0.9 | -26.5 | -8.8
CCn1c(=O)c2ccccc2n2c(SCC(N)=O)nnc12 | 3.0 | 1.5 | 14.0 | -9.6 | 3.7
CCN1CCN(c2ccc(S(=O)(=O)N3CCCCC3)cc2NC(=O)c2ccc([N+](=O)[O-])s2)CC1 | 28.8 | 2.0 | 26.8 | 55.0 | 63.9*
CCc1ccc2nc(N(CCCN(C)C)C(=O)c3ccc(S(=O)(=O)N4CCCc5ccccc54)cc3)sc2c1 | 34.1 | -34.1 | -25.4 | 7.5 | 106.1*
c1ccc(CN2CCC(Nc3nc(-c4ccccc4)nc4ccccc34)CC2)cc1 | -5.4 | -6.8 | 5.0 | 33.4 | 75.0*
COc1ccc(S(=O)(=O)N(C)C)cc1NCC(=O)Nc1ccc(Br)c(C)c1 | -1.8 | 2.0 | 2.7 | 48.1 | 23.2
SMILES | CF NFkB inh | KKLEB tox | HIF-2a inh | Shn3 inh set2 | Peg3 promoter
COc1ccccc1NC(=S)N(CCCN(C)C)Cc1cc2cc3c(cc2[nH]c1=O)OCO3 | 0.8 | 3.5 | 16.5 | 10.7 | 25.2
CCCCn1c(/C=N/Nc2nc3ccccc3[nH]2)nc2ccccc21 | 2.1 | -6.4 | -135.0 | 63.7 | -28.9
O=c1cc(O)c(-c2ccc(Cl)cc2)c(Cl)[nH]1 | -0.2 | 3.1 | 16.8 | x | 9.2
O=C(Nc1cc(F)cc(F)c1)c1ccc(NCCc2ccccc2)c([N+](=O)[O-])c1 | -0.3 | -5.1 | 18.9 | -1.6 | 18.5
O=C(/C=C/c1ccccc1[N+](=O)[O-])OCC(=O)c1ccccc1 | -12.9 | -2.1 | -79.8 | 6.3 | -107.5
CN1CCN(CC(O)COc2ccc(C34CC5CC(CC(C5)C3)C4)cc2)CC1 (stereo not drawn) | 25.4 | -33.7 | -19.8 | -21.4 | 105.2*
Cc1cc2nc(-c3ccc(SCC(=O)Nc4nccs4)nc3)[nH]c2cc1C | 57.8* | -59.2* | -155.2 | 9.2 | 14.3
N#Cc1ccc(-c2cccc3nccn23)cc1 | -11.9 | 10.3 | 3.4 | 13.2 | -9.3
COc1cc2nc(N3CCNCC3)nc(N)c2cc1OC | -18.3 | -10.0 | 10.1 | -24.3 | 73.6*
CCN(CC(=O)NCc1ccc(Cl)cc1)CC(=O)Nc1ccc(C(N)=O)cc1 | -13.7 | 0.5 | 16.4 | -4.3 | 26.1
COc1ccc(C2C(Oc3ccccc3)C(=O)N2c2cc(C)ccc2C)cc1OC (stereo not drawn) | 0.4 | 1.5 | -4.8 | -2.0 | 17.5
C=CC(=O)N1C/C(=C/c2ccc(F)cc2)C(=O)/C(=C\c2ccc(F)cc2)C1 | 90.9* | -68.8* | 82.0* | 90.6* | 106.9*
CCc1ccc2nc(N(CCCN(C)C)C(=O)c3ccc(C(=O)c4ccccc4)cc3)sc2c1 | 18.1 | -20.6 | -3.3 | -29.6 | 101.8*
Cc1ccc(NC(=O)CCc2nnc3ccc(NCc4ccco4)nn23)cc1 | 10.3 | 5.8 | -22.6 | -28.0 | -48.0
COc1ccc(CNC(=O)CNC(=O)c2cccs2)c(OC)c1 | -7.0 | -1.0 | -8.3 | -7.2 | -11.4
C/C(=N\NC(=O)COc1ccccc1-c1ccccc1)c1ccccn1 | 10.0 | -18.2 | 13.1 | 97.7* | 46.3
c1ccc(-c2noc(-c3ccc4ccccc4c3)n2)nc1 | -42.5 | -90.7* | 88.0* | 88.6* | 86.8*
CCN1C/C(=C/c2cccc([N+](=O)[O-])c2)C(=O)/C(=C/c2cccc([N+](=O)[O-])c2)C1 | 101.6* | -40.4 | 97.3* | 98.9* | 104.0*

Screens as filed in PubChem.
